Source: PubChem BioAssay (National Center for Advancing Translational Sciences (NCATS))
IL1B secr inh – qHTS for Inhibitors of Inflammasome Signaling: IL-1-beta AlphaLISA Primary Screen. activity change, % at 57.5 µM. hit rate 4.7% among 360,000. THP-1 LPS/ATP IL-1B secretion, AlphaLISA, 16 h; hits give low values; in the data active = activity change below about -50%; inconclusive = mostly about -30% to -49%
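THP-1 cells pretreated 1 hr with compounds (up to 57.5 uM final), then stimulated with LPS (250 ng/mL final) plus ATP (1.25 mM final); secreted IL-1B measured by AlphaLISA after 16 hr, decreased signal indicating inhibition.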
HT1080 IDH1KD tx – qHTS for induction of synthetic lethality in tumor cells producing 2HG: qHTS for the HT-1080-IDH1KD cell line. hit rate 2% among 360,000. AID 686971, 2013. HT-1080 IDH1 knockdown viability, ATP luminescence, 48 h. Potency, µM (series often up to 46.1 µM), for inactives: at the top dose activity, negative = toxicity, most hits filed as cytotoxic;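 also: potency is read from the fitted curve at half-maximal effect; 0% = DMSO wells and -100% = cell-free medium wells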
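Knockdown cells (IDH1KD HT-1080) received compounds 2 h after plating at 750 cells/well and were kept 48 h at 37 °C in 5% FBS RPMI. A CellTiter-Glo luminescence read gave % activity for curve fitting.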
DT40 TDP1 CPT – qHTS for Inhibitors of human tyrosyl-DNA phosphodiesterase 1 (TDP1): qHTS in cells in presence of CPT; chicken DT40 Tdp1-/-;hTDP1 cells + 20 nM CPT, ATP luminescence, 48 h; Potency, µM (doses to about 46.2 µM), without a hit: top-dose activity change, negative = growth inhibition, usual class: inhibitors; hit rate 12% among 420,000; AID 686979, 2013; also: potency is read from the fitted curve at half-maximal effect; nearly all actives have a fitted effect of over 55% in size
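Chicken DT40 Tdp1-/- cells complemented with human TDP1, 400 cells/well, exposed to compounds plus 20 nM camptothecin for at least 48 h at 37 C; viability read as ATP content by CellTiter-Glo luminescence.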
TDP1 cell noCPT – qHTS for Inhibitors of human tyrosyl-DNA phosphodiesterase 1 (TDP1): qHTS in cells in absence of CPT; DT40 Tdp1-/- hTDP1 cells, no CPT, ATP luminescence, 48 h; Potency, µM (series often up to 46.2 µM), for the others: top-dose activity change, negative = growth inhibition, actives largely listed as inhibitors; hit rate 15% among 420,000; also: potency is read from the fitted curve at half-maximal effect; nearly all actives have a fitted effect of over 55% in size
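Luminescent ATP content (CellTiter-Glo) served as the growth readout. Knockout chicken DT40 cells expressing human TDP1 were exposed to compounds without camptothecin for a minimum 48 hr at 37 °C.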
HT1080NT lethal – qHTS for induction of synthetic lethality in tumor cells producing 2HG: qHTS for the HT-1080-NT fibrosarcoma cell line; HT-1080-NT fibrosarcoma viability, CellTiter-Glo ATP luminescence, 48 h; Potency, µM (doses to about 46.1 µM), for inactives: at the highest dose activity, negative = less viability, actives largely listed as cytotoxic; hit rate 1.6% among 360,000; AID 686970, 2013;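 also: NT is the 2HG producing partner of a matched IDH1 knockdown line; potency is read from the fitted curve at half-maximal effect; 0% = DMSO-treated cells and -100% = media-only wells without cells; nearly all actives have a fitted effect of over 55% in size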
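Toxicity toward the 2HG-producing NT line was scored as %Activity, normalised to DMSO and no-cell wells, from CellTiter-Glo luminescence after 48 hours' treatment.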
* hit, by the source's call; ? = inconclusive; / = no result given. Compounds with a hit are over-represented: about 19% of the library has one in this group of screens. Unless noted, calls follow the shape of the dose curve; as a rule, active = well fitted curve in the direction sought with a large enough effect; inconclusive = small, poorly fitted or top-dose-only effect, or another doubt; inactive = no such curve, though single readings can be large; an effect the other way counts as inactive or inconclusive. Unless noted, % is scaled to controls: 0 for no effect and ±100 for the full control effect.

SMILES | IL1B secr inh | HT1080 IDH1KD tx | DT40 TDP1 CPT | TDP1 cell noCPT | HT1080NT lethal
CCCC(C(=O)NC1CCCC1)N(C(=O)Cn1nnc(-c2ccc(C)o2)n1)C1CCCC1 (stereo not given) | -18 | -25% | ? | ? | -18%
CCC(=O)Nc1c(C)ccc2nsnc12 | 19 | -1% | 3% | -11% | -15%
Cc1ccc(NC(=O)c2nc[nH]c2C(=O)N[C@@H](C)c2ccccc2)cc1 | ? | -10% | ? | ? | -27%
CCOc1ccc(NS(=O)(=O)c2c(C(=O)N3CCCCCC3)c(C)n(C)c2C)cc1 | -3 | -2% | ? | ? | 1%
Cc1ccnc(NC(=O)c2ccc([N+](=O)[O-])o2)c1 | / | -24% | 21µM* | ? | ?
CCCn1c2ccccc2c2cnn(CC(=O)N(Cc3ccccc3)C(C)C)c(=O)c21 | / | / | 23µM* | 18µM* | /
COc1ccccc1N1CCN(C(=O)C(C)N(c2ccc(C)c(C)c2)S(C)(=O)=O)CC1 (stereo not given) | -3 | -2% | 15µM* | ? | 1%
CC(=O)c1c(C)[nH]c(C(=O)OCC(=O)Nc2cccnc2Cl)c1C | 30 | -7% | ? | ? | 1%
O=C(Nc1ccccn1)c1sc2cc([N+](=O)[O-])ccc2c1Cl | 21 | 12% | 23µM* | ? | 18%
CC(C)Oc1ccc(C(=O)Nc2ccc(-c3nc4ccccc4s3)cc2)cc1 | / | / | 10µM* | ? | /
O=C(Nc1nc(-c2ccc(Cl)cc2)cs1)c1cccnc1 | -10 | -2% | ? | 18µM* | -9%
COc1ccc(/C=C(\C#N)C(=O)NCC2CCCO2)cc1OC (stereo not given) | -1 | 6% | -13% | -20% | 1%
Fc1ccccc1C(c1nnnn1C1CCCC1)N1CCN(Cc2ccccc2)CC1 (stereo not given) | ? | 8% | 21µM* | 12µM* | 1%
Cc1ccc2[nH]c(O)c(N=Nc3ccccc3[N+](=O)[O-])c2c1 | 21 | -1% | 8.2µM* | 5.8µM* | 3%
CCOc1ccc(C(C(=O)NCC2CCCO2)N(C(=O)c2snc(C(N)=O)c2N)c2cccc(F)c2)cc1 (stereo not given) | -26 | -19% | -27% | ? | -3%
CN(C)c1ccc(N=Nc2ccccc2C(=O)OCC(=O)N(C)C2CCCCC2)cc1 | -5 | 22% | 7% | -14% | 24%
CCc1cc(-c2[nH]ncc2-c2nc3ccccc3n2C)c(O)cc1O | -10 | -4% | -20% | ? | -5%
CCOC(=O)C1=C(C)N(C[C@@H]2CC[C@@H](Cc3ccc4cc(OC)ccc4c3)O2)C(=O)NC1c1ccccc1 (stereo not given in full) | -20 | -19% | 21µM* | ? | -17%
Cc1nnc(NC(=O)c2nn(CC(C)C)c(=O)c3ccccc23)s1 | 14 | -15% | 4% | -18% | 0%
CCOC(=O)N(C)S(=O)(=O)c1ccccc1[N+](=O)[O-] | -5 | 18% | -18% | ? | -4%
Cc1ccc(NC(=O)Cn2c([N+](=O)[O-])cnc2C)cc1Cl | 9 | -19% | -6% | -12% | -9%
Cc1oc2ncnc(N3CCCCC3)c2c1C(=O)Nc1cccc(Cl)c1C | / | / | 16µM* | 15µM* | /
COc1ccc2[nH]c(O)c(N=NC(=O)Cc3cccs3)c2c1 | 0 | -9% | ? | ? | 0%
Cc1ccc(NC(=O)CCSc2nc(C)cc(C)n2)cc1 | -20 | 22% | 11% | -19% | 21%
Cc1ccc(S(=O)(=O)N(CC(=O)N2CCc3ccccc3C2)c2ccc(C)c(C)c2)cc1 | / | / | 16µM* | 18µM* | /
SMILES | IL1B secr inh | HT1080 IDH1KD tx | DT40 TDP1 CPT | TDP1 cell noCPT | HT1080NT lethal
CC(C)NC(=O)CN1CCN(C(=O)c2ccc3oc(CCCc4ccccc4)nc3c2)CC1 | 0 | 0% | ? | -6% | 1%
Cc1ccc(Nc2c(-c3ccc(C)s3)nc3cccc(C)n23)cc1 | / | -20% | 13µM* | 13µM* | -18%
CCc1ccc(C(=O)c2cn(CC(=O)Nc3ccc4c(c3)OCCO4)c3ccc(C)cc3c2=O)cc1 | / | / | 2% | -1% | /
COc1ccc(CNC(=O)c2c(O)nc3c(C)cccn3c2=O)cc1 | / | / | ? | 12µM* | /
CCN1C(=O)[C@@H]2[C@@H](c3ccc(-c4ccc(OC)cc4)cc3)N3CCC[C@@]3(C(=O)OC)[C@@H]2C1=O | -3 | 1% | ? | 21µM* | 2%
CN1CCN(C(=O)C2=C[C@H](c3ccccc3)C[C@H](OCc3ccc(CO)cc3)O2)CC1 | -10 | 14% | 0% | 7% | 10%
Cc1ccc(NS(=O)(=O)c2ccc3c(c2)n(C)c(=O)n3C)cc1 | -12 | 2% | ? | -21% | 0%
Cc1cc(CN(Nc2ccccc2)c2ccccc2)cc(C)n1 | 44 | -4% | ? | 15µM* | -5%
COc1cccc(Nc2nc3ccccc3n3nnnc23)c1 | 15 | -7% | ? | ? | -10%
O=C1CC(c2nc(-c3cccc(Cl)c3)no2)CN1c1ccc2c(c1)OCCO2 (stereo not given) | / | / | -12% | -9% | /
Cc1cc(C)cc(NC(=O)CCc2nnc3n(CC(C)C)c(=O)c4ccccc4n23)c1 | / | / | -19% | -24% | /
Cc1ccc(-c2cc(C(=O)Nc3ccccc3C)c3ccccc3n2)o1 | 5 | -5% | ? | 18µM* | -15%
O=C(NCc1cccs1)c1ccncc1 | 1 | 11% | 4% | 6% | 17%
NNc1nc(Nc2ccccc2)nc(N2CCCCC2)n1 | ? | ? | ? | ? | -4%
CC(=O)Nc1ccc(S(=O)(=O)N2CCC(c3nnc(-c4ccc(C)cc4)o3)CC2)cc1 | -14 | 2% | ? | 21µM* | 12%
Cc1nc(-c2ccccc2)nc2[nH]c(=O)n(-c3ccccc3)c(=O)c12 | 4 | -10% | ? | ? | 4%
O=C1c2cccc3cccc(c23)C(=O)N1CCO | -9 | 4% | 2% | -11% | 0%
CC(C(=O)Nc1cccnc1)N1C(=O)C2C3C=CC(C3)C2C1=O (stereo not given) | 9 | 9% | -28% | -26% | 13%
COc1ccc(C(=O)Nc2nc(-c3ccccn3)cs2)cc1S(=O)(=O)N1CCOCC1 | 78 | ? | 13µM* | 5.2µM* | -22%
Cc1cc(Br)c(NC(=O)CN2CCCC2)c(Br)c1 | -18 | 15% | -1% | -10% | 1%
Cc1ncsc1CCOC(=O)C1C2CC3CC(C2)CC1C3 (stereo not given) | -10 | ? | ? | 23µM* | -26%
